Compound activity from PubChem.
IL1B NFkB inh: inhibitors of IL-1B driven NFkB p65 nuclear import, primary screen, imaging, HUVEC, IL-1B stimulus, high-content imaging. HUVEC IL-1B NFkB p65 nuclear translocation imaging. inhibition, % at 2 µM. 0.43% of 94,000 active;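 active = inhibition above about 30% together with a positive call from visual inspection of the well image, limit read from the data; inconclusive = inhibition above a set limit but visual check negative; inactive = inhibition not above a set limit, visual check negative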;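 note: nuclear over cytoplasmic p65 intensity ratio measured by imaging; 0% = IL-1B stimulated DMSO wells and 100% = unstimulated DMSO wells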
Cav32 inh: Cav3.2 calcium influx blockers – cell-based, Fluo-4 calcium fluorescence, FDSS, MLSMR library, primary screen | AID 449739, 2010 | B-score at 10 µM | Cav3.2-expressing cells; stronger effect = lower value | Voltage-dependent T-type calcium channel subunit alpha-1H (Homo sapiens), O95180 | 4% of 100,000 active;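 active = single-dose well whose peak fluorescence ratio is a statistical outlier from its plate by either plate-standardised score or position-corrected B-score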
NFkB transloc pot: enhancers of NFkB p65 translocation in HUVEC – imaging, IL-1B stimulus, high-content imaging, primary screen; 0.3% of 94,000 active; activation, % at 2 µM; HUVEC IL-1B NFkB p65 nuclear translocation imaging; AID 819, 2007;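 active = activation above 40%, about the mean plus 3 SD, also judged a hit on visual image review; inconclusive = activation above 40% but not a hit on visual review; inactive = activation not above 40% and no visual hit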;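 note: percent activation is computed from the nuclear over cytoplasmic p65 intensity ratio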
HUVEC tox IL1B: cytotoxicity in IL-1B stimulated HUVEC, primary screen, cytotoxicity control for IL-1B NFkB translocation project, imaging, Hoechst nuclear count, IL-1B stimulus. 0.41% of 94,000 active. HUVEC cell count loss. AID 845, 2007. cell count reduction, % at 2 µM;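 active = cell count reduction more than 3 SD above the screen-wide mean, cut at about 70% in these data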;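 note: normalized per plate to untreated control cells as the no-loss baseline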
Starred values were filed as active, the others as inactive; ? = inconclusive; · = no result shown. Compounds with a hit are over-represented: about 4.4% of the library has one in this group of screens.

SMILES	IL1B NFkB inh	Cav32 inh	NFkB transloc pot	HUVEC tox IL1B
N=c1c2c(-c3ccccc3)c(-c3ccccc3)n(Cc3ccccc3)c2ncn1CCCn1ccnc1	2	-0.45	-2	2
CCCc1cc(=O)n2[nH]c(C)cc2n1	1	0.46	-1	-3
CCCOC(=O)c1ccc(Oc2c(-c3ccc(OCC)cc3O)n[nH]c2C)cc1	-16	-0.2	16	-4
COc1ccccc1N1CCN(C(=O)Nc2cccc(Cl)c2)CC1	-20	-1.3	20	7
O=C(CCn1nc(-c2ccccc2)c2ccccc2c1=O)N1CCN(c2ccccc2)CC1	1	-5.3*	-1	-44
Clc1ccc(CSc2cc3c(nn2)-c2ccccc2CC3)cc1Cl	3	-5.3*	-3	-20
CCC(C)C(NC(=O)OC(C)(C)C)C(=O)NC(Cc1ccccc1)C(=O)OC (stereo not drawn)	·	-0.83	·	·
COCCCNC(=O)CCc1nc2cccnc2n1Cc1ccccc1	-28	-0.059	28	-18
Cn1c(NCc2cccs2)nc2ccccc21	0	0.51	0	-14
O=C1CN(C(=O)COC(=O)c2cccc(S(=O)(=O)NCc3ccccc3)c2)c2ccccc2N1	-9	-6*	9	12
COc1ccc(C(=O)NCCSCc2ccccc2C)cc1	-1	-2.2	1	-36
O=C1S/C(=C/c2ccc(N3CCOCC3)o2)C(=O)N1Cc1c(F)cccc1Cl	-30	0.025	30	-8
CCC(C)OC(=O)C1=C(C)OC23OC(N)=C(C#N)C12C(=O)c1ccccc13 (stereo not drawn)	-23	-2.7*	23	20
CCn1c(CC(=O)Nc2cccc(OC)c2)nnc1SCC(=O)Nc1nccs1	7	-5*	-7	14
Cc1c(C(=O)NCc2ccccn2)oc2ccccc12	3	0.11	-3	-4
O=C(Cc1cccc2ccccc12)N/N=C/c1ccc(F)cc1	4	-4*	-4	26
CCCCN(CCCC)S(=O)(=O)c1ccc(C(=O)Nc2nnc(CSC)o2)cc1	-3	-3.1*	3	-80
COc1cccc(-c2nn(-c3ccccc3)cc2C(=O)Nc2nccs2)c1	0	-5.2*	0	-51
CCC1Sc2ccccc2N(CC(=O)NCCC2=CCCCC2)C1=O (stereo not drawn)	11	-5.8*	-11	0
COC(=O)CNC(=O)CN1C(=O)N(c2cccc(Cl)c2)C(N(O)C(=O)Nc2cccc(Cl)c2)C1(C)C (stereo not drawn)	-5	-4.7*	5	-5
C/C(=N\O)c1ccc(N2C(=O)C3CC=C(Cl)CC3C2=O)cc1 (stereo not drawn)	5	0.36	-5	92*
Cc1cc(C)cc(N(CC(=O)N2CCc3ccccc32)S(=O)(=O)c2c(C)noc2C)c1	0	-5.5*	0	-13
C(=N\c1nc2ccccc2[nH]1)/c1cccs1	·	3.1*	·	·
Cc1ccc(/C(CSc2nccn2-c2ncc(C(F)(F)F)cc2Cl)=N\O)cc1	-8	-6.2*	8	-2
CCCCCn1ccc(=O)c2c(C(F)(F)F)nccc21	0	0.27	0	5
SMILES	IL1B NFkB inh	Cav32 inh	NFkB transloc pot	HUVEC tox IL1B
O=C(CCn1c(=O)[nH]c2ccsc2c1=O)NCCc1ccc(Cl)cc1	11	-0.74	-11	-5
O=S(=O)(Nc1ccc(F)cc1)c1ccc(NC(=S)Nc2ccccc2)cc1	3	·	-3	10
CCc1ccc(NC(=O)C(C)Oc2nnc(-c3cccs3)c(-c3cccs3)n2)cc1 (stereo not drawn)	-7	-4.4*	7	-12
CCN(c1cccc(C(F)(F)F)c1)S(=O)(=O)c1ccc2c(c1)CCN2C(=O)C1CC1	0	-4.7*	0	-31
CC(C)NC(C(=O)Nc1cc(Cl)cc(Cl)c1)c1ccccc1 (stereo not drawn)	-35	-4.6*	35	10
O=C(Nc1cc(C(F)(F)F)ccc1N1CCOCC1)C1Cc2ccccc2CN1C(=O)c1ccco1 (stereo not drawn)	-3	-8.8*	3	6
COC(=O)c1ccccc1NC(NC(=O)c1ccco1)C(=O)c1ccc(C)cc1 (stereo not drawn)	-3	0.029	3	-6
COCC(C)n1c(C)cc(C(=O)COC(=O)c2ccc(N3CCCC3=O)cc2)c1C (stereo not drawn)	-5	0.97	5	-5
Cc1ccc(C(=O)CSc2nnc(-c3ccccc3)o2)cc1	-5	0.42	5	93*
COC(=O)CN(c1cccc(F)c1)S(C)(=O)=O	-71	-0.14	71*	0
CCOCC(=O)Nc1nnc(COC)s1	-1	0.78	1	-5
C/C(=N\NC(=O)CC1N=C(Cc2ccccc2)NNC1=O)c1ccc(Cl)cc1Cl (stereo not drawn)	-12	-4.7*	12	-2
